Measurements: PubChem BioAssay AID1117361 (Southern Research Institute, 2015)
Screen size: about 3,600 compounds; about 900 (25%) were called active. A selection follows. Entries with a potency or affinity are not part of this list. Values without a mark were called inactive. The rule behind the calls is not given here.

biological target: Protein Tat (Human immunodeficiency virus type 1 group M subtype B (isolate HXB2)) (UniProt P04608); assay: HIV-1 Tat–TAR interaction blockers – biochemical, fluorescence polarization, FAM-labeled TAR RNA, counter-screen for Vif-APOBEC3G degradation inhibitor project, dose response (AID 1117361); conditions: Tat-TAR RNA binding; series mostly up to 100 µM; inhibition: at the top concentration

Row | SMILES | inhibition | outcome
1 | COc1cccc(-c2nn(C)c3sc(C(=O)Nc4ccc5c(c4)OCCO5)cc23)c1 | 4.47% [at 50 µM] | –
2 | Cc1nc(N)nc(C)c1Cc1ccccc1 | 2.73% | –
3 | CCOC(=O)C1=C(N)OC2=C(C(=O)CCC2)C1c1ccc(C)s1 (stereo not given) | 5.46% | –
4 | O=C(O)Cc1ccc(C(=O)c2ccccc2)s1 | – | inactive
5 | CCS(=O)(=O)N1CCN(C(=O)CC(C)C)CC1 | 0.68% | –
6 | Cn1c(-c2ccc(Cl)cc2)ccc(C#N)c1=O | 4.73% | –
7 | CCOC(=O)N1CCN(C(=O)c2cnc3n(c2=O)CCS3)CC1 | 5.41% | –
8 | CCOC(=O)c1c(NC(=O)C(C)N2CCN(C(=O)c3ccco3)CC2)sc2c1CCCC2 (stereo not given) | 5.46% | –
9 | Nc1nc(SCc2ccccc2Cl)n[nH]1 | – | inactive
10 | Nc1ccccc1-c1nnc(SCc2ccccc2Cl)[nH]c1=O | 23.2% | –
11 | c1ccc(-n2c(SCc3ccncc3)nnc2-c2ccco2)cc1 | 24.3% | –
12 | Cn1c(CSc2nnc(SCc3ccccc3)s2)nc2ccccc21 | 2.05% | –
13 | O=C(c1ccc(F)cc1)N1CCC(C(=O)N(Cc2ccccc2)c2ccccc2)CC1 | 6.6% | –
14 | CCCCNC(=O)Oc1cccc(N2CCCC2=O)c1 | 2.7% | –
15 | COCCn1c(N)c(NCc2ccccc2)c(=O)n(CC(=O)Nc2cc(C)ccc2C)c1=O | 3.41% | –
16 | COc1ccc(C(C)=O)cc1CN1C(=O)NC2(CCCC2)C1=O | – | inactive
17 | COc1ccc(S(=O)(=O)N2CCC(NC(=O)OCc3c(Cl)cccc3Cl)CC2)cc1 | – | inactive
18 | CN1CCN(S(=O)(=O)c2ccc(NC(=O)Nc3cccc(Cl)c3)cc2)CC1 | 0.68% | –
19 | O=C(CSCc1ccc(Br)cc1)NC1CC1 | 14.8% | –
20 | Oc1ccc(/C=C/c2cc(O)cc(O)c2)cc1 | – | inactive
21 | COc1ccc(F)cc1S(=O)(=O)Nc1cc2c3c(c1)CC(=O)N3CCC2 | 4.34% | –
22 | CCC(C)NC(=O)CSc1nc2n[nH]c(C)c2c(=N)n1-c1ccc(OC)cc1 (stereo not given) | 3.41% | –
23 | CCOC(=O)C1=C(C)OC(N)=C(C#N)C1c1cc(Cl)c(OCC(N)=O)c(OC)c1 (stereo not given) | 18.9% | –

Row | SMILES | inhibition | outcome
24 | CN1C(=O)C2(C(C#N)=C(N)Oc3c2oc(CO)cc3=O)c2ccccc21 (stereo not given) | 2.7% | –
25 | Cc1nc2ccc(NC(=O)Cc3cccs3)cc2s1 | 19.8% | –
26 | O=C(Cc1cccs1)Nc1cccc(-c2nc3ccccc3o2)c1 | – | inactive
27 | Cc1ccc(-c2csc(NC(=O)Cc3cccs3)n2)cc1C | 2.05% | –
28 | COC(=O)c1ccccc1NC(=O)CNC(=O)c1ccc(OC)cc1 | – | inactive
29 | COC(=O)C1=C(CSc2nc3ccccc3o2)NC(=O)NC1c1cc(C)ccc1C (stereo not given) | 1.36% | –
30 | COc1ccc(NS(=O)(=O)c2cc(N=Nc3c(O)[nH]c(=O)[nH]c3=O)ccc2Cl)cc1 | – | inactive
31 | CC1(C)C2CCC1(C)C(OC(=O)C[n+]1ccccc1)C2 (stereo not given) | 1.65% | –
32 | CCc1ccccc1NC(=O)N1CCc2ccccc21 | – | inactive
33 | CC(=O)Nc1nnc(SCC(=O)N2CCCc3ccccc32)s1 | – | inactive
34 | COc1ccc(-c2nc(CS(=O)CC(=O)NC3CCCc4ccccc43)c(C)o2)cc1OC (stereo not given) | 10.1% | –
35 | Cc1ccc(S(=O)(=O)N2CCCC(C(=O)O)C2)s1 (stereo not given) | – | inactive
36 | O=S(=O)(c1ccc(Br)s1)N1CCCCC1 | 4.73% | –
37 | CCN(CC)CCNC1=NCCn2c1cc1cc(OC)ccc12 | 5.46% | –
38 | CCc1noc(N)c1C(=O)Nc1ccc(F)c(Cl)c1 | 3.38% | –
39 | CCNC(=O)NC(=O)C(C)OC(=O)c1oc2ccc(OCC)cc2c1C (stereo not given) | – | inactive
40 | Cc1c(-c2ccccc2)nc2ccccc2c1C(=O)O | 10.2% | –
41 | Cc1cc(C#N)c2ccccc2n1 | – | inactive
42 | CCCCOc1ccc(C(=O)OC(C)CN(C)C)cc1 (stereo not given) | 4.09% | –
43 | CCC(=O)Nc1cccc(Oc2nc(C)cc(C)c2C#N)c1 | 6.76% | –
44 | Clc1ncnc2scc(-c3ccccc3)c12 | 9.02% | –
45 | Cc1nn(Cc2ccccc2)c(C)c1NC(=O)c1cc(-c2ccc3c(c2)OCO3)on1 | – | inactive
46 | O=C(OCc1ccc(Cl)cc1)c1cnccn1 | – | inactive

Row | SMILES | inhibition | outcome
47 | NNC(=O)CCN1CCN(C(c2ccccc2)c2ccccc2)CC1 | – | inactive
48 | Cc1ccccc1CS(=O)(=O)CCC(=O)NCCN1CCN(c2cccc(Cl)c2)CC1 | 13.5% | –
49 | O=C(CN1CCN(c2nc(-c3ccccc3)cs2)CC1)Nc1ccc2c(c1)OCO2 | – | inactive
50 | CCOC(=O)CSc1ncnc2c1cnn2-c1ccc(C)cc1 | 0.68% | –
51 | COc1ccc(-n2nnnc2-c2ccccc2)cc1 | 1.36% | –
52 | COc1cnc(SCc2c(Cl)cccc2Cl)nc1Cl | 7.43% | –
53 | Clc1c(-c2nnc3n2CCC3)sc2ccccc12 | 2.03% | –
54 | CC(NC(=O)CSc1nnc2n1CCCCC2)c1ccccc1Cl (stereo not given) | 2.47% | –
55 | Cc1cc2cc3c(=O)[nH]c(=O)nc-3n(CC(O)C(O)C(O)CO)c2cc1C (stereo not given) | 23.7% | –
56 | CCCn1nc(NC(=O)c2ccccn2)c2cc3cc(C)ccc3nc21 | – | inactive
57 | O=C1COc2ccc(C(=O)CSc3nnc(-c4cccs4)n3Cc3ccccc3)cc2N1 | – | inactive
58 | COc1cc2ccccc2cc1C(=O)N1CCN(c2ccccc2O)CC1 | – | inactive
59 | CCOCCNC(=O)c1ccccc1C(=O)NCCOCC | 4.05% | –
60 | COc1ccc(Oc2nc(C)cc(C)c2C#N)cc1 | – | inactive
61 | COC(=O)COn1c(-n2nc(C)cc2C)nc2ccccc2c1=O | – | inactive
62 | Cc1ccc(S(=O)(=O)n2ccc(=O)[nH]2)cc1 | – | inactive
63 | CCOC(=O)c1c(NC(=O)c2cc(CC(C)C)on2)sc(C(C)=O)c1C | – | inactive
64 | CCN(CC)C(=O)c1sc(NC(=O)c2ccc3c(c2)OCO3)c(C#N)c1C | 2.7% | –
65 | O=C(COC(=O)C12CC3CC(CC(Br)(C3)C1)C2)Nc1ccc2[nH]c(=O)[nH]c2c1 | – | inactive
66 | COc1cc(CC(=O)NCC(C)(C)N2CCOCC2)cc(OC)c1OC | 7.68% | –
67 | CCC(Sc1nc(-c2ccccc2)cc(=O)[nH]1)C(=O)O (stereo not given) | 10.1% | –
68 | N#C/C=C\Oc1ccc(Cl)cc1N | 13% | –
69 | COc1ccccc1OCCOc1ccccc1/C=N/n1cnnc1 | – | inactive

Row | SMILES | inhibition | outcome
70 | Cc1c(C(=O)N2CCN(c3ccccc3F)CC2)sc2nc(-c3ccccc3)cn12 | 4.77% | –
71 | CN(c1ccc(C(=O)N2CCc3ccccc3C2)cc1)S(C)(=O)=O | – | inactive
72 | COc1ccc(C)cc1NC(=O)COC(=O)CCC(=O)c1cccs1 | – | inactive
73 | CCn1c(N)c(C(=O)NCc2ccc3c(c2)OCO3)sc1=S | – | inactive
74 | CCCn1nc2cc(C(=O)NCc3ccc4c(c3)OCO4)ccc2c1OCC | 0.68% | –
75 | COC(=O)C1=C(O)/C(=C/c2cccc(OC)c2O)N=C1C | – | inactive
76 | COC(=O)C1=C(O)/C(=C\c2ccc(CNC(=O)C(=O)Nc3ccc(C)c(C)c3)o2)N=C1C | 9.02% | –
77 | CCOC(=O)c1c(C)c(/C=N/Nc2ccccc2)n(C)c1C | – | inactive
78 | CCC(C)Nc1nc2c(c(=O)[nH]c(=O)n2C)n1CCC(C)C (stereo not given) | – | inactive
79 | COC(=O)c1cn[nH]c1NC(=S)Nc1ccc(C)cc1Cl | 15.7% | –
80 | CCCCNC(=O)C1CCCN(S(=O)(=O)c2ccc(-n3cnnn3)cc2)C1 (stereo not given) | – | inactive
81 | CCN(CC)c1ccc(C2C3CCCCC3(O)CCN2CC(=O)Nc2ccccc2)cc1 (stereo not given) | 5.41% | –
82 | COc1ccccc1NC(=O)c1cc2ccccc2o/c1=N\O | 15% | –
83 | CC1CN(S(=O)(=O)c2cc(C(=O)NCc3ccncc3)ccc2Cl)CC(C)O1 (stereo not given) | 3.3% | –
84 | Cc1ccc(Cn2ccc(NC(=O)c3cc(-c4cccc(Cl)c4)on3)n2)cc1 | 9.55% | –
85 | COc1ccc(NC(=O)C2CCCNC2)cc1OCC(C)C (stereo not given) | – | inactive
86 | O=c1c2c(nc(NCCO)n1CC1CCCCC1)-c1ccccc1CC21CCCC1 | – | inactive
87 | CC(Sc1nnnn1C)C(=O)Nc1ccccc1-c1ccccc1 (stereo not given) | 2.7% | –
88 | CCOC(=O)CCC(=O)N1CCNC(=O)C1 | – | inactive
89 | CCNC(=O)c1ccc(-n2nc(C(F)(F)F)c3c2CCCC3)cc1 | 1.35% | –
90 | CS(=O)(=O)c1ccc2nnn(OCC(=O)Nc3cccc(C#N)c3)c2c1 | – | inactive
91 | Cc1cccc2c1NC1(CCCC1)CC2C (stereo not given) | 14% | –
92 | O=C(NCCCN1CCOCC1)C1CC(=O)N(CCc2ccccc2)C1 (stereo not given) | – | inactive

Row | SMILES | inhibition | outcome
93 | CCN(CC)c1ccc(NC(=O)c2c(C)noc2C)cc1 | – | inactive
94 | O=C(c1ccc2c(c1)[nH]c(=S)n1c3ccccc3nc21)N1CCN(c2cccc(Cl)c2)CC1 | 4.12% | –
95 | COc1ccc(S(=O)(=O)N2CCC(C(=O)NCc3cccnc3)CC2)cc1Cl | 3.01% | –
96 | COc1cc(NC(=O)c2cc3nc(-c4ccccc4)cc(-c4ccccc4)n3n2)cc(OC)c1OC | 2.7% | –
97 | CC(=O)c1cccc(NC(=O)CC2Oc3ccc(C)cc3NC2=O)c1 (stereo not given) | 9.46% | –
98 | O=C(CCNS(=O)(=O)c1ccc(Cl)cc1)NCc1cccnc1 | – | inactive
99 | C=C(C)C1CC=C(C)/C(=N\NC(=O)CCC(=O)Nc2ccc(C)c(C)c2)C1 (stereo not given) | – | inactive
100 | O=c1c2c([nH]c3ccccc13)CCCCCC2 | 3.38% | –
101 | CC(C)CCNC(=O)Cn1c2c(c(-c3ccccc3Cl)cc1=O)CCC2 | 11.6% | –
102 | FC(F)(F)C1=Nc2cccc3cccc(c23)N1 | 1.67% | –
103 | CCc1nc(-c2ccc(C)nc2OC)no1 | 9.46% | –
104 | CS(=O)(=O)c1ccc(C(=O)Nc2nc(-c3ccco3)c(-c3ccco3)s2)cc1 | 27.7% | –
105 | COc1ccc(NC(=O)CSc2nc3c(cc2C#N)CN(C)CC3)cc1 | 7.68% | –
106 | O=S(=O)(N1CCOCC1)N1CCCN(S(=O)(=O)N2CCOCC2)CC1 | – | inactive
107 | Cc1c(C(=O)N2CCCCC2)nnn1-c1nonc1N | 7.01% | –
108 | CCOC(=O)N1CCC(N2C(=O)c3ccccc3C2Nc2ccccc2)CC1 (stereo not given) | – | inactive
109 | COc1ccc(-c2noc(Cc3ccc(Cl)cc3)n2)cc1OC | – | inactive
110 | COc1ccc(C(=O)n2nc(-c3ccc(Cl)cc3)nc2N)cc1OC | 13.6% | –
111 | Cc1cc(C)c2c(=N)c3ccccc3n(CCCCCCCCn3c4ccccc4c(=N)c4c(C)cc(C)nc43)c2n1 | – | inactive
112 | COc1cccc(OC)c1OCCCc1c(C)n[nH]c1C | 5.41% | –
113 | O=C(N/C(=C/c1ccc(Cl)cc1)c1nc2ccccc2[nH]1)c1ccco1 | 4.05% | –
114 | COc1cccc(C(=O)Nc2nc3ccccc3[nH]2)c1 | 10.9% | –
115 | CCN(CC)C(=O)CCNS(=O)(=O)c1ccc(C)cc1 | 2.7% | –
